# In PubChem BioAssay (NCI):
# About 83,000 compounds went through this panel and 20% of them were active in at least one assay; those are over-represented in the sample as a whole.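 Plates (96-well) were seeded with cells, treated with compound at one concentration, and incubated for 48 hours before percent growth was determined.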 Activity calls are given as the source filed them. The calls were made as follows: active = growth percent below 10; inactive = the rest.
# Test system: UO-31 renal
# Experiment: NCI-60 one-dose screen, 48 h (100 = growth as untreated, 0 = no growth, -100 = all killed)
# Conditions: 10 µM unless noted
row,Structure (SMILES),growth
1,COc1ccccc1N1CCN(CC(O)COc2c(Br)c(Br)c(Br)c3c2OC(C)(C)C3)CC1 (configuration not stated),13.2% (inactive)
2,CC(=O)N[C@@H](CNC(=O)c1cc(NC(=O)c2cc(NC(=O)c3cc(NC(=O)c4nccn4C)cn3C)cn2C)cn1C)CC(=O)Nc1cn(C)c(C(=O)Nc2cc(C(=O)Nc3cc(C(=O)Nc4cc(C(=O)NCCCN(C)CCCNC(=O)c5cccc(C(=O)O)c5)n(C)c4)n(C)c3)n(C)c2)n1,77.1% (inactive)
3,O=[N+]([O-])c1ccc(NS(=O)(=O)c2cc(Cl)ccc2Cl)c2ccccc12,43% (inactive)
4,CN1CCN(C(=O)/C=C/c2ccc([N+](=O)[O-])o2)CC1,79.3% (inactive)
5,CCn1cc(/C=C2\Oc3cc(OCC#N)ccc3C2=O)c2cc(OC)ccc21,45.7% (inactive)
6,S=c1ssnc1-c1ccccn1,-40.8% (active)
7,COc1ccc2c(c1)nnc1c3cccnc3[nH]c21,-74.1% (active)
8,COc1cccc(/C=N/C(=S)NC2(C)C3CCC(C3)C2(C)C)c1O (configuration not stated),53% (inactive)
9,CC1(C)Cc2c(Br)c(Br)c(Br)c(OCC(O)CN3CCN(c4ccccn4)CC3)c2O1 (configuration not stated),47.7% (inactive)
10,O=C1OC(c2ccc(-c3ccccc3)cc2)=C/C1=C/C=C/c1ccccc1,80% (inactive)
11,CCCCCn1ncc(-c2c(O)c(O)cc3c(O)c(-c4c(C)cc5c(-c6cnn(CCCCC)n6)c(O)c(O)cc5c4O)c(C)cc23)n1,-49.5% (active)
12,CCC1S/C(=N\N=C(/C)c2cc3ccccc3o2)N(c2ccccc2)C1=O (configuration not stated),75.9% (inactive)
